Screening results as filed in PubChem.
AID504770: growth inhibition of E. coli YBA685, primary screen, V. cholerae RctB inhibitors; z-score (test concentration not listed); E. coli YBA685 rctB-dependent plasmid, OD600 growth, 3 h; hits give low values; 130,000 compounds, 0.27% hits; in the data active = z-score below about -2, passing the limit was not always enough
PV pol inh: poliovirus RdRp elongation inhibitors, primary screen, biochemical, fluorescence polarization, total intensity; Genome polyprotein (Poliovirus type 1 (strain Mahoney)), P03300; poliovirus polymerase elongation; hits give low values; AID 588519, 2011; % elongation, % (compound at 16.7 µg/mL); 150,000 compounds, 0.66% hits; in the data active = % elongation below about 90%
Target sequence (P03300 1749-2209 limits assumed): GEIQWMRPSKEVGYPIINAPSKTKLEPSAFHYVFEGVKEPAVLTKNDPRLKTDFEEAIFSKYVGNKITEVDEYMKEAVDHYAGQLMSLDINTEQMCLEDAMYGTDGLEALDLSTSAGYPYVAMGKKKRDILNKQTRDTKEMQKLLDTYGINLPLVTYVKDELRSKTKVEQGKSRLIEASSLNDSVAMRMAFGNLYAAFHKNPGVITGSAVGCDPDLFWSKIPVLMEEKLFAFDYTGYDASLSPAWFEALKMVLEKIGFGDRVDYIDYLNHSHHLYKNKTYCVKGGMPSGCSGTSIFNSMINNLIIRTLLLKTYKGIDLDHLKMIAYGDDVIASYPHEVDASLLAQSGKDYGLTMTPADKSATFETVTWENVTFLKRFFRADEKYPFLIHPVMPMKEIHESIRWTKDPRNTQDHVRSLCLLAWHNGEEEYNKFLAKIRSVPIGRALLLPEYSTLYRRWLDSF
Mtb MbtI inh: MbtI salicylate synthase inhibitors, primary screen, biochemical, fluorescence intensity; P9WFX0; purified MbtI enzyme, fluorescence intensity read-out; inhibition, % (no concentration beside the values); 100,000 compounds, 0.89% hits; AID 493033, 2011; in the data active = inhibition mostly above about 56%, no sharp cut-off; inactive = mostly below about 77%
MenB inh: M. tuberculosis MenB inhibitors, primary screen, biochemical, absorbance | 1,4-dihydroxy-2-naphthoyl-CoA synthase (Mycobacterium tuberculosis (strain ATCC 25618 / … | MenB enzyme assay, absorbance read-out | inhibition, % (no concentration beside the values) | 100,000 compounds, 0.43% hits; in the data active = inhibition above about 21%, passing the limit was not always enough
Hits are given with their value; ! = not active in a repeat. Hits are enriched below; roughly 1.4% of the tested compounds scored in any of these assays.

CC(C)(C)C1=CC(C(C#N)C#N)c2ccccc2O1 (stereo unspecified) was read as AID504770 -2.1, PV pol inh inactive and Mtb MbtI inh inactive.
For O=C(CN1CCN(C/C=C/c2ccccc2)CC1)Nc1ccc2c(c1)OCCCO2 the results were AID504770 inactive, PV pol inh inactive, Mtb MbtI inh inactive and MenB inh inactive.
For COC(=O)c1ccccc1N1C(=O)C=CC1=O the results were AID504770 -2.5.
CCOC(=O)CCn1cc(/C=C(\C#N)C(N)=S)c(-c2ccccc2)n1 was read as AID504770 inactive, PV pol inh 89, Mtb MbtI inh inactive and MenB inh inactive.
`Cc1ccc(Nc2nnns2)cc1C` gave AID504770 inactive, PV pol inh inactive, Mtb MbtI inh 60 and MenB inh inactive.
Screening O=C(c1ccccc1)c1ccc(C(=O)c2ccccc2)cc1 returned AID504770 inactive, PV pol inh 82 and MenB inh inactive.
COC(=O)c1ccc(CSc2nc3ccccc3c(=O)n2C(C)c2ccccc2)o1 (stereo unspecified) was read as AID504770 inactive, PV pol inh inactive, Mtb MbtI inh inactive and MenB inh inactive.
S=c1[nH]nc2ccccn12 was read as AID504770 inactive, PV pol inh inactive, Mtb MbtI inh 92! and MenB inh inactive.
Cc1ccc2nc(C)cc(C(=O)O)c2c1 was read as AID504770 inactive, PV pol inh inactive, Mtb MbtI inh inactive and MenB inh 33.
For Cn1cnnc1S/C=C/C(=O)c1ccc(Cl)cc1 the results were AID504770 inactive, PV pol inh inactive, Mtb MbtI inh 85.3 and MenB inh inactive.
Screening O=C(O)c1cccc(S(=O)(=O)N2CCN(c3ccccc3)CC2)c1 returned AID504770 inactive, PV pol inh inactive, Mtb MbtI inh inactive and MenB inh inactive.
Screening CC(=O)C1=C(c2ccc(Cl)c(Cl)c2)N(C(C)=O)n2c(C)nnc2S1 returned PV pol inh inactive.
For CN1CCc2nc3sc(C(=O)Nc4ccccc4C(F)(F)F)c(N)c3cc2C1 the results were PV pol inh 31.
For CC1CC(NNc2ccc(Br)cc2)NC(=S)N1 (stereo unspecified) the results were AID504770 inactive, PV pol inh inactive, Mtb MbtI inh inactive and MenB inh inactive.
`Cc1cccc(OCC(=O)Nc2c(C(=O)Nc3cccc(F)c3)oc3ccccc23)c1` gave AID504770 inactive, PV pol inh inactive, Mtb MbtI inh inactive and MenB inh inactive.
For CCNC(=O)N(C)Cc1nc(-c2ccc(OC)cc2)no1 the results were AID504770 inactive, PV pol inh inactive, Mtb MbtI inh inactive and MenB inh inactive.
For Sc1ccc2c(c1)OCCCO2 the results were AID504770 inactive, PV pol inh inactive, Mtb MbtI inh 94 and MenB inh inactive.
For O=C(O)CCC(=O)c1ccccc1 the results were AID504770 inactive, PV pol inh 75, Mtb MbtI inh inactive and MenB inh inactive.
CCN(CC)CCNC(=O)c1cc2c(-c3cccc(OC)c3)nn(C)c2s1 was read as PV pol inh 83.
`Cc1ccc(-c2n[nH]c(=S)n2C)cc1` gave AID504770 inactive, PV pol inh inactive, Mtb MbtI inh inactive and MenB inh inactive.
For COc1ccc(CC(=O)Nc2sc3c(c2C(=O)Nc2ccc(C)cc2)CCCCC3)cc1 the results were PV pol inh 89.0.
Screening CC(C)N(C(=O)CCCN1C(=O)c2ccccc2C1=O)c1ccccc1 returned AID504770 inactive, PV pol inh inactive, Mtb MbtI inh inactive and MenB inh inactive.
`COC(=O)c1cc(Br)c(O)c(Br)c1` gave AID504770 inactive.
For CC(C)(C)c1cc(O)c(O)c(Br)c1 the results were AID504770 inactive, PV pol inh inactive, Mtb MbtI inh 101 and MenB inh inactive.
For O=C(Cn1c(=O)n(-c2ccccc2)c(=O)c2oc3ccccc3c21)N1CCCC1 the results were AID504770 inactive, PV pol inh inactive, Mtb MbtI inh inactive and MenB inh inactive.
`Cc1ccc(-c2cn3c(=S)[nH]nc3s2)cc1` gave AID504770 inactive, PV pol inh inactive, Mtb MbtI inh 98 and MenB inh inactive.
O=C(CSc1nnc(CNc2cccc(Cl)c2)o1)Nc1cccc(Cl)c1 was read as AID504770 inactive, PV pol inh inactive, Mtb MbtI inh inactive and MenB inh inactive.
Screening CC(=O)C1=C(c2ccc(Cl)c(Cl)c2)N(C(C)=O)n2cnnc2S1 returned PV pol inh 86.0.
Screening COC(=O)c1cc(-c2ccccc2)sc1NC(=O)C1CCCO1 (stereo unspecified) returned AID504770 inactive, PV pol inh 85.0 and MenB inh inactive.
O=C(CCS(=O)(=O)c1ccccc1)N(Cc1cccnc1)c1nc2ccc(F)cc2s1 was read as PV pol inh inactive.
COCC(C)N=C1NC(=O)C(CC(=O)Nc2cc(C)c(Cl)cc2OC)S1 (stereo unspecified) was read as AID504770 inactive, PV pol inh inactive, Mtb MbtI inh inactive and MenB inh inactive.
S=C(NC1CCCCC1)C(=S)NC1CCCCC1 was read as AID504770 inactive, PV pol inh 82, Mtb MbtI inh inactive and MenB inh inactive.
`Fc1ccc(C(c2nnnn2Cc2ccccc2)N2CCSCC2)cc1` (stereo unspecified) gave AID504770 inactive, PV pol inh inactive, Mtb MbtI inh inactive and MenB inh inactive.
For CN1CCC2(CC1)N=C(c1ccccc1)C(=S)N2 the results were AID504770 inactive, PV pol inh inactive, Mtb MbtI inh inactive and MenB inh inactive.
`CCOC(=O)CC1=Nn2c(nnc2C2CCCCC2)SC1` gave AID504770 inactive, PV pol inh inactive, Mtb MbtI inh inactive and MenB inh inactive.
`CCCc1cc(=O)oc2cc(OC(C)=O)ccc12` gave AID504770 inactive.
CC(C)Cc1cc2c(c(N)n1)c(=O)oc1ccccc12 was read as AID504770 inactive.
`CC1COC2=C(N3CCN(C)CC3)C(F)=CC3C(=O)C(C(=O)O)=CN1C23` (stereo unspecified) gave AID504770 -6.4, PV pol inh inactive, Mtb MbtI inh inactive and MenB inh inactive.
`Nc1ccc2c(c1)OC1(O)c3ccccc3C(=O)C21O` (stereo unspecified) gave AID504770 inactive, PV pol inh inactive, Mtb MbtI inh inactive and MenB inh inactive.
Screening CCn1cc(C(=O)O)c(=O)c2cc(F)c(N3CCN(C(C)=O)CC3)cc21 returned AID504770 -3, PV pol inh inactive, Mtb MbtI inh inactive and MenB inh inactive.
For Cc1nnc(-c2ccccn2)[nH]c1=O the results were AID504770 inactive, PV pol inh inactive, Mtb MbtI inh inactive and MenB inh inactive.
